Experimental data taken from PubChem BioAssay AID1688 (National Center for Advancing Translational Sciences (NCATS), 2009).
Hit rate of the full screen: of about 220,000 compounds, about 2,400 (1.1%) were called active. Roughly 7% stayed inconclusive and do not appear here. Only a selection was taken, and actives are over-represented in it overall. Values without a mark were called inactive. Calls follow the shape of the dose curve; as a rule, active = well fitted inhibition curve with a large enough effect; inconclusive = small, poorly fitted or top-dose-only effect, or effect the other way; inactive = no such curve, though single readings can be large or run the other way.

test: qHTS Multiplex Assay to Identify Dual Action Probes in a Cell Model of Huntington: Aggregate Formation (GFP); conditions: PC12 HttQ103-GFP aggregates, Acumen cytometry, 40 h; series mostly up to 9.22 µM; activity change, negative = inhibition: at the top concentration; also: nearly all actives have a fitted effect of over 60% in size
In short: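 Quantitative HTS on tebufenozide-induced (100 nM) PC12 cells stably expressing polyQ103 Huntingtin exon 1–GFP. Reduction of bright GFP aggregates, detected by laser scanning cytometry after lysis, identified actives across the titration.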
% is scaled to controls: 0 for no effect and ±100 for the full control effect; potency is read from the fitted curve at half-maximal effect.

Structure (SMILES) | activity change, negative = inhibition | Potency
CC1CCCCN1S(=O)(=O)c1ccc(C(=O)Nc2nnc(-c3cccs3)o2)cc1 (configuration not stated) |  | 11.2 µM (active)
C/C(=N\NC(=O)CNC(=O)C(c1ccccc1)c1ccccc1)c1ccc(C)cc1 |  | 12.6 µM (active)
CN(C)c1ccnc2sc3c(=O)n(Cc4ccccc4)cnc3c12 |  | 7.08 µM (active)
O=C(CSc1nc(-c2ccco2)cc(C(F)(F)F)n1)NCc1cccs1 |  | 15.8 µM (active)
COc1ccc(CC(=O)NCC(=O)N/N=C/c2cc(Br)ccc2OC)cc1 | 9.05% | 
CCc1cc2c(NC3CCCC3)ncnc2s1 | -17.1% | 
COC(=O)[C@@H]1CC2=CC(=O)CC[C@]2(C)[C@@]23O[C@@H]2C[C@@]2(C)[C@@H](CC[C@@]24CCC(=O)O4)[C@H]13 | 7.77% [at 46.1 µM] | 
Cc1cc(Cl)c(S(=O)(=O)NCC2CCCO2)cc1OCC(N)=O (configuration not stated) | -10.1% [at 46.1 µM] | 
O=C(CNC(=O)C(c1ccccc1)c1ccccc1)N/N=C\c1ccc2c(c1)OCO2 | 5.61% [at 46.1 µM] | 
CCn1c(/C=C/c2ccc([N+](=O)[O-])o2)nc2ccccc2c1=O |  | 11.2 µM (active)
O=C(CSc1nc2ccccc2c(=O)n1CCCO)N1CCc2ccccc21 | 4.23% [at 46.1 µM] | 
CN(NC(=O)c1ccccc1)c1nc2ccccc2nc1C(F)(F)F | -19.7% [at 46.1 µM] | 
Cc1ccccc1Nc1c(-c2ccccc2)nc2ncccn12 | 18.6% | 
O=S(=O)(c1ccc(Cl)cc1)N1CCCN(c2ccc(C(F)(F)F)cn2)CC1 | -10.6% | 
C=CCSc1nc(N)cc(=O)[nH]1 | 2.34% | 
CCC(=O)/C=C1\Sc2ccccc2N1CC | -1.12% [at 46.1 µM] | 
Cc1nnc(-c2ccc(Oc3ccc(C)c(C)c3)c([N+](=O)[O-])c2)o1 |  | 11.2 µM (active)
CC(O)COc1ccccc1 (configuration not stated) | -7.24% [at 46.1 µM] | 
CC1Cc2ccccc2N1S(=O)(=O)c1ccc(Cl)nc1 (configuration not stated) | 5.35% | 
Nc1nnc(SCC(=O)NC2CCCc3ccccc32)s1 (configuration not stated) | -2.41% | 
CN(c1ccc(OCC(=O)NC2=NCCS2)cc1)S(=O)(=O)c1ccc(F)cc1 | -8.7% | 

Structure (SMILES) | activity change, negative = inhibition | Potency
Cc1c(NC(=O)C(=O)N/N=C/c2cccs2)c(=O)n(-c2ccccc2)n1C | 4.35% | 
COCCNC(=O)c1snc2ccc(Cl)cc12 |  | 10 µM (active)
Cc1[nH]c2ccccc2c1C(=O)COC(=O)C(C)C | 3.18% [at 46.1 µM] | 
CC(=O)c1sc(NC(=O)c2ccc(C)cc2)nc1C | 8.67% [at 46.1 µM] | 
O=C(NCc1ccncc1)C(=O)NCc1ccco1 | -9.62% [at 46.1 µM] | 
CCOC(=O)N1CCN(C(=O)C2CCN(Cc3ccc(OC)cc3OC)CC2)CC1 | 4.49% [at 46.1 µM] | 
Cc1cc(=O)[nH]c(S)c1C#N | -6.31% | 
COc1ccc(-c2cc(C(=O)NCc3ccco3)no2)cc1OC | 10.5% [at 46.1 µM] | 
O=C(NCC1CCCO1)c1ccccc1-c1nc(-c2ccccc2Cl)no1 (configuration not stated) | 0.943% | 
O=C(O)Cc1csc(NC(=O)CSc2nnnn2-c2ccc(O)cc2)n1 | -3.49% | 
CCCCNc1nc2c(c(=O)[nH]c(=O)n2C)n1CCOc1ccccc1 | 15.4% [at 46.1 µM] | 
O=C(CSc1n[nH]c(-c2cccnc2)n1)Nc1ccnc2ccccc12 | -14.5% [at 46.1 µM] | 
CCn1c(SCc2ccc(C)cc2)nnc1-c1nn(-c2ccccc2)ccc1=O | 9.93% [at 46.1 µM] | 
Cn1c(=O)c2c(nc(NCc3ccccc3)n2CC(N)=O)n(C)c1=O | -3.14% | 
Cn1cc(/C=C/c2nc3ccccc3c(=O)n2-c2cccc([N+](=O)[O-])c2)c2ccccc21 | 10.7% [at 46.1 µM] | 
c1ccc(Nc2nc(N3CCOCC3)c3ccccc3n2)cc1 |  | 12.6 µM (active)
Cc1cnc(NC(=O)CSc2c(Cl)cccc2Cl)s1 | -1.32% [at 46.1 µM] | 
Cc1nc2ccccc2c(-c2ccccc2)c1C(=O)c1ccccc1 | -13.7% [at 46.1 µM] | 
CCc1c(C)nc2c(-c3ccccc3)c(C)nn2c1Nc1ccc(NC(C)=O)cc1 | 13.2% | 
O=P(O)(CN1CCCCCC1)C1Cc2ccccc2C1 | -5.67% | 
CCOC(=O)CSc1nnc(NC(=O)c2cccc(S(=O)(=O)N3CCCC3)c2)s1 |  | 1 µM (active)

Structure (SMILES) | activity change, negative = inhibition | Potency
CC(=O)Nc1ccc(C(=O)/C=C/c2ccc[nH]2)cc1 |  | 11.2 µM (active)
COc1ccc(OC)c(C(=O)CSc2nnc(-c3cccs3)o2)c1 | -1.52% [at 46.1 µM] | 
CC(C)Cc1ccc(S(=O)(=O)N2CCN(C(=O)c3ccco3)CC2)cc1 |  | 10 µM (active)
O=C(NNS(=O)(=O)c1ccccc1)c1cnn(-c2ccc(Cl)cc2)c1C(F)(F)F | 3.68% | 
CCOC(=O)N1CCN(C(=O)c2cc3c(-c4ccc(Cl)cc4)nn(C)c3s2)CC1 | 5.53% [at 46.1 µM] | 
CCCCNC(=O)OCCSCCS(=O)(=O)c1ccc(Cl)cc1 | 6.92% | 
COC(=O)c1ccccc1NC(=O)c1ccccc1NS(C)(=O)=O | 3.87% [at 46.1 µM] | 
CCN(CC)S(=O)(=O)c1ccc(Cl)c(NC(=O)c2ccncc2)c1 | -14.4% | 
O=C(Nc1cccc(Cl)c1)Nc1nnc(-c2ccccc2)o1 | 7.19% [at 46.1 µM] | 
COc1cc(/C=N/Nc2nc3ccccc3s2)ccc1O | 3.68% | 
CC(C)/C=N/NC(=O)c1cc(Br)ccc1O |  | 8.91 µM (active)
C/C(=N\NC(=O)Cc1ccc(F)cc1)c1ccc(F)cc1 | -15.3% [at 46.1 µM] | 
O=C(O)CSCC(=O)Nc1cccc(C(F)(F)F)c1 | 13.9% [at 46.1 µM] | 
Oc1c(Cl)cc(Cl)c(Cl)c1Cc1c(O)c(Cl)cc(Cl)c1Cl |  | 5.62 µM (active)
CCOC(=O)CN(C(=O)COc1nc(-c2ccccc2)cc(C)c1C#N)c1ccc(F)cc1 | -11% | 
COc1cccc(/C=N/NC(=O)c2cccc([N+](=O)[O-])c2)c1OS(=O)(=O)c1ccc(C)cc1 | -13.7% [at 46.1 µM] | 
O=c1c([N+](=O)[O-])cc(C(F)(F)F)cn1Cc1cccc(Cl)c1 | 14.6% [at 46.1 µM] | 
COc1ccc(C2(C#N)CCC(C(=O)O)CC2)cc1OC1CCCC1 (configuration not stated) | 3.74% [at 46.1 µM] | 
CCCCSc1nc2ccccc2[nH]1 | -0.277% | 
NC(=O)c1ccc(NC(=O)COC(=O)c2ccc([N+](=O)[O-])cc2)cc1 | 13.2% | 
